Results taken from ChEMBL document CHEMBL4513216, “Probing the Open Global Health Chemical Diversity Library for Multistage-Active Starting Points for Next-Generation Antimalarials” (ACS Infect Dis, 2020).
About 2,100 (3.2%) of roughly 65,000 compounds showed an effect of 50% or more. The median lay at about -52%. This is one part of a sample in which strong results are shown more often than they occur.

Test system: Plasmodium falciparum
Assay: Screen against P. falciparum Asexual Blood Stage (ABS), at 5uM
Assay type: functional, Dd2
Details: tested at 5 uM

Structure (SMILES) | INHIBITION [%]
COCC1CN(S(=O)(=O)Cc2ccccc2)Cc2c1cnn2C (stereo not drawn) | -54.3
CCN(CC)CCn1cnc(-c2ccccc2)c1-c1cnc(C)s1 | 54.2
CCn1ccc(-c2cc(NCCCOc3ccccc3C)nc(C)n2)n1 | -2.89
CN(C)C1(CNC(=O)Cc2ccc(F)cc2)CCOCC1 | 0.427
CC(=O)N(Cc1ncc(C(C)C)o1)C1CCN(CCn2cccn2)C1 (stereo not drawn) | -150
CN(Cc1csc(-c2cnn(C)c2)n1)CC1CCN(CCO)CC1 | -6.54
Cc1ccccc1OCC1CCCN(C(=O)CNC(=O)N(C)C)C1 (stereo not drawn) | -158
COc1ccc2c(c1)sc(=NC(=O)CSCC(=O)Nc1nccs1)n2C | -52.2
Cc1noc(C)c1CN1CC[C@H]2OCC[C@@H](C(=O)NCC3CC3)[C@H]2C1 | -48.5
COc1ccc(-c2nc(C)cc(SCC(N)=O)n2)cc1 | -104
COc1cccc(C=CCCN2CCCN(C(C)=O)CC2)c1 | -13
O=C(c1cccnc1SC/C=C/c1ccccc1)N1CCOCC(O)C1 (stereo not drawn) | 55.5
CC(C)N1CCC(C(=O)N2CCCN(c3ccccc3)CC2)CC1 | -38.1
Cc1ccc(CS(=O)(=O)NCc2ccco2)cc1 | -31.4
CCN1CCN(CC(C)(O)c2cccc(C(F)(F)F)c2)CC1 (stereo not drawn) | 61.4
Cn1cc(CN2CCCC23CCN(c2nc4ccccc4s2)CC3)cn1 | 51.7
Cc1cccc(=O)n1CCC(=O)N1CC[C@](C)(O)[C@H](C)C1 | -97.5
Cc1nccn1CCC1CCCCN1Cc1cccc(CCN)c1 (stereo not drawn) | 59.8
CCN1CCC(NC(=O)c2ccc(F)cc2I)CC1 | 50
COc1ccc(CNC(Cn2cncn2)c2ccccc2)cc1C (stereo not drawn) | -102
CC1=C[C@@H](CC#N)[C@H](C(C)C)C[C@H]1CC(=O)N1CCN(C)CC1 | 44.5
Cc1noc(C)c1CCC(=O)N1CCCN(Cc2cccs2)CC1 | -63
Cc1cc(NC(=O)NCc2ccncc2)ccc1OC(C)C | -62
Cc1noc([C@@H]2C[C@H]3OCC[C@H]3N(Cc3cc(C)c(C)o3)C2)n1 | -151
CC(Cc1ccco1)NC(=O)Nc1ccc(N(C)C)nc1 (stereo not drawn) | -297
Cc1ccc(CN2CCN(C(=O)c3ccc(CO)cc3)C(C)C2=O)cc1 (stereo not drawn) | -121
Cc1nccc(N[C@H]2CN(C(=O)CCN3CCCC3=O)C[C@@H]2C(C)C)n1 | -132
COCCC(=O)N1CCCC2(CCC(=O)N2CCOC)CC1 (stereo not drawn) | -122
